A short description of assay [1]: qHTS assay for small molecules that induce genotoxicity in human embryonic kidney cells expressing luciferase-tagged ATAD5 (AID 651632). Also: nearly all actives have a fitted effect of over 15% in size. The essentials:
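Reporter cells (HEK293T) express luciferase-tagged ATAD5, a protein that accumulates after DNA damage. Treat 16 hr at 37C/5% CO2, add Amplite, wait 30 min at RT, and read luminescence.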

Assay [2] in a line: qHTS assay to test for compound auto fluorescence at 535 nm (green) in HepG2 cells (AID 720675).
Assay [3] is described as follows: qHTS assay to test for compound auto fluorescence at 460 nm (blue) in HEK293 cells (AID 720678). The essentials: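 Measured: blue fluorescence (Ex 405/Em 460 nm) of compound-treated HEK293 cells, incubated overnight at 37C with 5% CO2 and scaled to triamterene equivalents.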
Assay [4] in a line: qHTS assay to test for compound auto fluorescence at 590 nm (red) in HEK293 cells (AID 720679). The essentials: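 Using HEK293 cells at 2,000 per well, the screen added 23 nL of each compound after cell attachment and incubated overnight (37C, 5% CO2). The plate reader then captured red-label fluorescence, Ex/Em 540/590nm.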
A short description of assay [5]: qHTS assay to test for compound auto fluorescence at 535 nm (green) in HEK293 cells (AID 720680).
Assay [6] in a line: qHTS assay to test for compound auto fluorescence at 460 nm (blue) in HEK293 cell free culture (AID 720681). The essentials:
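Compounds were added to cell-free DMEM with 10% FBS and fluorescence read directly. The blue channel used 405 nm excitation and 460 nm emission, with triamterene as the reference fluorophore.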

A short description of assay [7]: qHTS assay to test for compound auto fluorescence at 535 nm (green) in HEK293 cell free culture (AID 720682). The essentials: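 Cell-free medium (DMEM, 10% FBS) receives compound or DMSO by pintool. Plate read directly at Ex 485/Em 535 nm. Signal converted to fluorescein equivalency.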
The nature of assay [8]: qHTS assay to test for compound auto fluorescence at 590 nm (red) in HEK293 cell free culture (AID 720683). The essentials:
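Cell-free wells of DMEM with 10% FBS received compound, and intrinsic fluorescence was read at excitation/emission 540/590 nm. Values expressed as equivalence to Rose Bengal sodium.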

Assay [9] in a line: qHTS assay to test for compound auto fluorescence at 590 nm (red) in HepG2 cell free culture (AID 720684). The essentials: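 Compound was pinned into wells holding MEM with 10% FBS and no cells, and red fluorescence was read at Ex/Em 540/590 nm. Signal is expressed as auto fluorescence equivalency relative to Rose Bengal sodium.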
Assay [10] is described as follows: qHTS assay to test for compound auto fluorescence at 460 nm (blue) in HepG2 cell free culture (AID 720685). The essentials: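 Compound (23 nL) or DMSO pinned into cell-free MEM with 10% FBS; blue fluorescence read at 405/460 nm excitation/emission, expressed as auto-fluorescence equivalency to triamterene.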
Assay [11] can be described thus: qHTS assay to test for compound auto fluorescence at 535 nm (green) in HepG2 cell free culture (AID 720686).
A short description of assay [12]: qHTS assay to test for compound auto fluorescence at 460 nm (blue) in HepG2 cells (AID 720687). The essentials:
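HepG2 cells in MEM with 10% FBS, attached overnight at 37 C, were exposed to compound or DMSO for 1 hr at 37 C, 5% CO2. Blue fluorescence was read at 405/460 nm, with triamterene as reference fluorophore.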

Assay [13] concerns the target Glucocorticoid receptor (Homo sapiens) (UniProt P04150). Put plainly: qHTS assay to identify small molecule agonists of the glucocorticoid receptor (GR) signaling pathway (AID 720691; active = well fitted activation curve with a large enough effect in the signal ratio in the repeat runs, not every such curve was filed as active; the % refers to the signal ratio). The essentials:
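Reporter read-out: fluorescence intensity following 2 h room-temperature LiveBLAzer B/G FRET substrate loading. Prior step: GR-bla HeLa cells held 4 h, then treated 18 h at 37 C.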

Assay [14] has the same target. Put plainly: qHTS assay to identify small molecule antagonists of the glucocorticoid receptor (GR) signaling pathway (AID 720692; active = well fitted inhibition curve with a large enough effect in the signal ratio in the repeat runs, not every such curve was filed as active; the % refers to the signal ratio; also: potency is read from the fitted curve at half-maximal effect). The essentials:
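Dexamethasone (5 nM final) stimulated a stably integrated GRE-beta-lactamase reporter in HeLa cells during 18 h co-incubation with compounds; signal was quantified as fluorescence intensity of B/G FRET substrate after 2 h.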

Assay [15] can be described thus: qHTS assay for small molecules that induce genotoxicity in human embryonic kidney cells expressing luciferase-tagged ATAD5 - cell viability (AID 651634; calls by dose curve; also: nearly all actives have a fitted effect of over 25% in size; also: potency is read from the fitted curve at half-maximal effect). The essentials:
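Seeding of 2,000 HEK293T ATAD5-luciferase cells per well preceded pin-tool compound transfer. Plates sat 15.5 hr at 37C under 5% CO2, then fluorescence was read after 30 min with CellTiter-Fluor.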

Assay [16] is described as follows: qHTS assay to test for compound auto fluorescence at 590 nm (red) in HepG2 cells (AID 720674). The essentials: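 Seeding: 2,000 HepG2 cells/well, MEM/10% FBS, overnight 37 C. Dosing: compound vs DMSO. Incubation: 1 hr, 37 C, 5% CO2. Read: fluorescence 540 ex/590 em, Rose Bengal sodium as red reference.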
Assay [17] can be described thus: qHTS assay for small molecule disruptors of the mitochondrial membrane potential - cell viability (AID 720634; calls by dose curve; also: nearly all actives have a fitted effect of over 20% in size; also: potency is read from the fitted curve at half-maximal effect). The essentials: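 Measuring cytotoxicity alongside mitochondrial potential, the screen quantified ATP by luminescence in HepG2 cells after 1 hr compound incubation and a 30 min room-temperature CellTiter-Glo step.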
The nature of assay [18]: qHTS assay for small molecule disruptors of the mitochondrial membrane potential (AID 720635). Also: potency is read from the fitted curve at half-maximal effect. The essentials:
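HepG2 cells exposed to compound 1 hr at 37C, then Mito-MPS dye 30 min. Ratio read of aggregate (540/590 nm) versus monomer (490/535 nm) fluorescence.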

Each structure is given as a SMILES string. “And” between values parts separate entries of the source, which are not always exact repeats. Equal values may be shown once. Values without a mark were called inactive. Records with an inconclusive call do not appear. The source made the active and inactive calls. Unless noted, calls follow the shape of the dose curve; as a rule, active = well fitted curve in the direction sought with a large enough effect in the repeat runs; inconclusive = weak or mixed curves; inactive = no such curve, though single readings can be large; an effect the other way counts as inactive or inconclusive.

Sequence of Glucocorticoid receptor (Homo sapiens) (P04150 whole entry, looked up): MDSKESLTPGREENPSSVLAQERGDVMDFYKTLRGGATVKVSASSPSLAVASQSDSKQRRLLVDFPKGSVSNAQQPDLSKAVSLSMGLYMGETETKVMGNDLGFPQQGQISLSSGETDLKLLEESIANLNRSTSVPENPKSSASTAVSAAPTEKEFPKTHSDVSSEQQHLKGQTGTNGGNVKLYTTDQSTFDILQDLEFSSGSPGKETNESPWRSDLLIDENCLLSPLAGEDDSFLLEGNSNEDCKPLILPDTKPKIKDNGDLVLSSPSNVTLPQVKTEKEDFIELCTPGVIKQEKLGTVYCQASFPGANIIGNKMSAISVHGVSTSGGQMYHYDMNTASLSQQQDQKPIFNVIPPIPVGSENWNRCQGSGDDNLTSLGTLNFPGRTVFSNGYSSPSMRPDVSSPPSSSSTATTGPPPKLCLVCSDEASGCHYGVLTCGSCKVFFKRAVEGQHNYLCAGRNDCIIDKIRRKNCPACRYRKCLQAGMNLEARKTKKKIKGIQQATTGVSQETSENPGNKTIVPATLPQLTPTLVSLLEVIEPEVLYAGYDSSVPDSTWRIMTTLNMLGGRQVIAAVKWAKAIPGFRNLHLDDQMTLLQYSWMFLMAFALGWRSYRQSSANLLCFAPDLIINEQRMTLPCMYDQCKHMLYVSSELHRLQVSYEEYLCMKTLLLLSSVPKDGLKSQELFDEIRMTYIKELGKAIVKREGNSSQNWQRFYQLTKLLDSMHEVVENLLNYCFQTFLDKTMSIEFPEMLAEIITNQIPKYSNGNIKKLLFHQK

Consider `O=C(O)C(F)(F)C(F)(F)C(F)(F)C(F)(F)C(F)(F)C(F)(F)C(F)(F)C(F)(F)F`, for which the Potency result in assay [1], in [13] and in assay [14] was “inactive” each time. Besides, the compound was classed as inactive in assay [2], in [3], in assay [4], in assay [5], in assay [6] and in assay [7]. For the same compound, the compound was called inactive in assay [8], in assay [9], in [10], in [11] and in assay [12].

Take `C=C(C)C(=O)OCCCCOC(=O)C(=C)C`: the Potency entry in assay [1], in assay [15], in assay [13] and in assay [14] was “inactive” each time. The call in assay [2], in assay [3], in assay [4], in [5], in assay [6] and in assay [7] was inactive. The call in assay [8], in [9], in assay [10], in [11] and in [12] was inactive.

As to `C=CC(=O)OCC`, the Potency entry in assay [1], in [15], in assay [13] and in assay [14] was “inactive” throughout. In addition, the call in [16], in [2], in assay [3], in assay [4], in assay [5] and in assay [6] was inactive. For the same compound, the compound was classed as inactive in assay [7], in assay [8], in [10], in [11] and in assay [12].

Turning to `[Cl-].[Cl-].[Hg+2]`, the Potency in [15] was 5.31 µM (active) and 30.5 µM (active) and 61.1 µM (active). Moreover, the outcome in assay [16], in [2], in [3], in assay [4], in assay [5] and in assay [6] was inactive. For the same compound, the compound was called inactive in assay [7], in assay [8], in assay [9], in assay [10], in [11] and in assay [12].

For the compound `CCCCCCCCn1sccc1=O`, the Potency entry in [1], in [17] and in assay [13] was “inactive” in each case. In addition, the Potency in assay [15] is 54.6 µM (active); in assay [18] it was 30.7 µM (active) and 64.1 µM (active); in assay [14] it was 49.1 µM (active) and 36.3 µM (active). Moreover, the result in assay [16], in assay [2], in assay [4], in assay [5], in assay [6] and in assay [7] was inactive. The result in [8], in [9], in [10], in [11] and in assay [12] was inactive.

`C[Si](Cn1cncn1)(c1ccc(F)cc1)c1ccc(F)cc1`: the Potency entry in [1] and in assay [15] was “inactive” throughout. The Potency in [17] is 31.6 µM (active); in assay [18] it was 56.3 µM (active) and 27.3 µM (active). In addition, the call in assay [2], in assay [3], in assay [4], in assay [5], in [6] and in assay [7] was inactive. The compound was called inactive in [8], in [10], in assay [11] and in [12].

On to `ClCc1ccccc1Cl`, for which the Potency entry in [1], in assay [15], in assay [17], in [13] and in assay [14] was “inactive” throughout. In addition, the outcome in assay [16], in [2], in assay [3], in [4], in assay [5] and in assay [6] was inactive. For the same compound, the result in assay [7], in assay [9], in assay [10], in [11] and in [12] was inactive.

For `COP(=O)(OC)OC(Br)C(Cl)(Cl)Br` (stereo not given), the Potency result in assay [15], in assay [17], in [13] and in [14] was “inactive” in each case. Also, the compound was classed as inactive in assay [16], in [2], in assay [3], in [4], in assay [5] and in [6]. Besides, the result in [7], in [8], in assay [9], in assay [10], in [11] and in assay [12] was inactive.
